# Laboratory results as given in PubChem BioAssay (NCATS).
# Several values for one entry are separate records, joined by “and”; a condition that tells them apart may be missing. Equal values may be shown once. Records with an inconclusive call do not appear. A number with no mark means an inactive call. Activity calls are given as the source filed them. Calls follow the shape of the dose curve; as a rule, active = well fitted curve in the direction sought with a large enough effect; inconclusive = small, poorly fitted or top-dose-only effect, or another doubt; inactive = no such curve, though single readings can be large; an effect the other way counts as inactive or inconclusive.
# Key:
# [1] = Quantitative highthroughput screen to assess conditional lethalithy of P12 Ichikawa cells grown in Human Plasma-Like Medium with dialyzed fetal bovine serum (HPLM+ds) (AID 1963879); details: ATP luminescence, 48 h; Potency: viability; series mostly up to 45.8 µM; also: nearly all actives have a fitted effect of over 35% in size
# Procedure, shortened: (§1)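 Each medium arm—HPLM with 10% dialyzed FBS, or RPMI1640 with 5 mM glucose and 10% untreated or dialyzed FBS—was screened against an 11-point, 3-fold compound titration for 48 h at 37 °C, with CellTiter-Glo luminescence as endpoint.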
# [2] = Quantitative highthroughput screen to assess conditional lethalithy of P12 Ichikawa cells grown in RPMI1640 with dialyzed fetal bovine serum (RPMI+ds) (AID 1963880); details: ATP luminescence, 48 h; Potency: P12-Ichikawa viability; series mostly up to 45.8 µM; also: nearly all actives have a fitted effect of over 35% in size;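 as to viability: 100% = DMSO wells and 0% = empty wells on each plate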
# Procedure, shortened: as §1
# [3] = Quantitative highthroughput screen to assess conditional lethalithy of P12 Ichikawa cells grown in RPMI1640 with untreated serum (RPMI+s) (AID 1963881); details: ATP luminescence, 48 h; Potency: viability; series mostly up to 45.8 µM; also: nearly all actives have a fitted effect of over 35% in size;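 as to viability: 100% = DMSO wells and 0% = empty wells without cells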
# Procedure, shortened: as §1
# [4] = Quantitative highthroughput screen to assess conditional lethalithy of SEM cells grown in Human Plasma-Like Medium with dialyzed fetal bovine serum (HPLM+ds) (AID 1963882); details: SEM B-ALL cells in HPLM+ds, CellTiter-Glo viability, 48 h; series mostly up to 45.8 µM; also: nearly all actives have a fitted effect of over 35% in size
# Procedure, shortened: as §1
# [5] = Quantitative highthroughput screen to assess conditional lethalithy of SEM cells grown in RPMI1640 with dialyzed fetal bovine serum (RPMI+ds) (AID 1963884); details: SEM B-ALL cells, RPMI+dialyzed FBS, CellTiter-Glo viability, 48 h; series mostly up to 45.8 µM; also: nearly all actives have a fitted effect of over 35% in size;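 as to viability: 100% = DMSO control wells and 0% = empty wells without cells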
# Procedure, shortened: as §1
# [6] = Cellular viability qHTS for adrenocortical cancer (ACC) cell line NCI-H295R (AID 1963990); details: CellTiter-Glo ATP luminescence, 48 h; series mostly up to 46.1 µM; also: nearly all actives have a fitted effect of over 60% in size;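 as to activity change, negative = viability loss: 0% = DMSO only wells and -100% = full killing with cytotoxic reference compound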
# Procedure, shortened: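 Viability of NCI-H295R after 48 h of treatment (final up to 46 uM) measured through cellular ATP luminescence.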
# [7] = Quantitative highthroughput screen to assess conditional lethalithy of SEM cells grown in RPMI1640 with unreated serum (RPMI+s) (AID 1963883); details: SEM B-ALL cells, CellTiter-Glo viability, 48 h; series mostly up to 45.8 µM; also: nearly all actives have a fitted effect of over 35% in size;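 as to viability: 100% = DMSO wells and 0% = empty wells without cells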
# Procedure, shortened: as §1
# [8] = Cellular viability qHTS for adrenocortical cancer (ACC) cell line SW-13 (AID 1963989); details: SW-13 ACC cells viability, CellTiter-Glo, 48 h; activity (max response): stronger effect = lower value; also: nearly all actives have a fitted effect of over 65% in size;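 as to activity (max response): cells grown in serum-free medium with ITS supplement; % is scaled to controls: 0 for no effect and ±100 for the full control effect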
# Procedure, shortened: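 Here, serum-free SW-13 cultures were dosed up to 46 uM. Following 48 h, ATP-dependent luminescence (CellTiter-Glo) reported viable cells, and logistic modeling produced IC50 values.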
# Potency is read from the fitted curve at half-maximal effect.
smiles,measurement,setting,value
C[C@]12C=CC(=O)C=C1CC[C@@H]1[C@@H]2[C@@H](O)C[C@@]2(C)[C@@H]1CC[C@]2(O)C(=O)CO,Potency,[1],16.6 µM (active)
same,Potency,[2],7.43 µM (active)
same,Potency,[3],6.62 µM (active)
same,Potency,[4],6.62 µM (active)
COC(=O)C=CC(=O)OC,Potency,[1],0.935 µM (active)
same,Potency,[2],1.48 µM (active)
same,Potency,[3],2.64 µM (active)
same,Potency,[5],2.64 µM (active)
Cc1cc(N2CCOCC2)cc2[nH]c(-c3c(NC[C@@H](O)c4cccc(Cl)c4)cc[nH]c3=O)nc12,Potency,[1],inactive
same,Potency,[2],inactive
same,Potency,[4],1.48 µM (active)
same,Potency,[5],1.87 µM (active)
same,Potency,[6],5.01 µM (active)
COc1cc2nc(N(C)CCCNC(=O)C3CCCO3)nc(N)c2cc1OC (stereo not drawn),Potency,[1],inactive
same,Potency,[2],inactive
same,Potency,[3],inactive
same,Potency,[4],inactive
same,Potency,[7],inactive
same,Potency,[5],inactive
same,activity (max response),[8],-10.5%
same,Potency,[6],inactive
O=C(O)C=Cc1ccc(O)c(O)c1,Potency,[1],26.4 µM (active)
same,Potency,[2],26.4 µM (active)
same,Potency,[7],13.2 µM (active)
same,Potency,[5],14.8 µM (active)
COc1cc(OC)c(C=CS(=O)(=O)Cc2ccc(OC)c(NCC(=O)O)c2)c(OC)c1,Potency,[1],0.264 µM (active)
same,Potency,[2],0.166 µM (active)
same,Potency,[3],0.235 µM (active)
same,Potency,[7],0.209 µM (active)
same,Potency,[5],0.118 µM (active)
CON=C(C(=O)N[C@@H]1C(=O)N2C(C(=O)O)=C(CSC(=O)c3ccco3)CS[C@H]12)c1csc(N)n1,Potency,[1],inactive
same,Potency,[2],inactive
same,Potency,[3],inactive
same,Potency,[4],inactive
same,Potency,[7],inactive
same,Potency,[5],inactive
CCOC1OC(=O)C[C@H]1NC(=O)[C@@H]1CCCN1C(=O)[C@@H](NC(=O)c1ccc(N)c(Cl)c1)C(C)(C)C (stereo partly drawn),Potency,[1],1.66 µM (active)
same,Potency,[2],3.32 µM (active)
same,Potency,[3],1.87 µM (active)
same,Potency,[4],inactive
same,Potency,[7],inactive
same,Potency,[5],inactive
Cc1[nH]c(C=C2C(=O)Nc3ccc(S(=O)(=O)N(C)c4cccc(Cl)c4)cc32)c(C)c1C(=O)N1CCN(C)CC1,Potency,[1],18.7 µM (active)
same,Potency,[2],14.8 µM (active)
same,Potency,[3],18.7 µM (active)
same,Potency,[4],13.2 µM (active)
same,Potency,[7],11.8 µM (active)
same,Potency,[5],6.62 µM (active)
COc1cc(CNC(=O)CCCCC=CC(C)C)ccc1O,Potency,[1],0.332 µM (active)
same,Potency,[2],0.418 µM (active)
same,Potency,[3],0.833 µM (active)
same,Potency,[7],0.526 µM (active)
COc1cc2c(Nc3ccc(Cl)c(Cl)c3F)ncnc2cc1OCC1C[C@@H]2CN(C)C[C@H]2C1,Potency,[1],11.8 µM (active)
same,Potency,[2],16.6 µM (active)
same,Potency,[3],13.2 µM (active)
same,Potency,[4],10.5 µM (active)
same,Potency,[7],2.64 µM (active)
same,Potency,[5],11.8 µM (active)
CCNC(=O)CCCC=CC[C@@H]1[C@H](C=CC(O)CCc2ccccc2)[C@@H](O)C[C@@H]1O (stereo partly drawn),Potency,[1],inactive
same,Potency,[3],inactive
same,Potency,[4],inactive
same,Potency,[7],inactive
same,Potency,[5],inactive
COc1cc2c(cc1OC)[C@@H]1Cc3ccc(OC)c(OC)c3CN1CC2,Potency,[1],inactive
same,Potency,[2],inactive
same,Potency,[3],inactive
same,Potency,[7],inactive
same,Potency,[5],inactive
CO[C@H]1O[C@@H]2O[C@@]3(C)CC[C@@H]4[C@@H](C)CC[C@@H]([C@H]1C)[C@@]24OO3,Potency,[1],inactive
same,Potency,[2],14.8 µM (active)
same,Potency,[3],16.6 µM (active)
same,Potency,[4],inactive
Cc1ccc(N(CC2=NCCN2)c2cccc(O)c2)cc1,Potency,[1],inactive
same,Potency,[3],inactive
same,Potency,[7],inactive
same,Potency,[8],23.1 µM (active) and 25.1 µM (active)
same,Potency,[6],inactive
NC1=N[C@@]2(c3cc(NC(=O)c4ccc(F)cn4)ccc3F)COC[C@@H]2CS1,Potency,[1],1.87 µM (active)
same,Potency,[2],3.32 µM (active)
same,Potency,[3],1.66 µM (active)
same,Potency,[7],11.8 µM (active)
same,Potency,[5],inactive
CNC(=O)c1cccc(-c2ccc3c(N4CCOC[C@H]4C)nc(N4CCOC[C@H]4C)nc3n2)c1,Potency,[1],0.0743 µM (active)
same,Potency,[4],0.264 µM (active)
same,Potency,[7],2.64 µM (active)
COc1ccc(Cc2nccc3cc(OC)c(OC)cc23)cc1OC,Potency,[1],inactive
same,Potency,[3],inactive
same,Potency,[4],inactive
COc1cc2c(cc1O)CCC1C2CC[C@@]2(C)C1CC[C@@H]2O (stereo partly drawn),Potency,[1],1.87 µM (active)
same,Potency,[3],2.64 µM (active)
CC(C)n1c(C=C[C@H](O)C[C@H](O)CC(=O)O)c(-c2ccc(F)cc2)c2ccccc21,Potency,[1],5.9 µM (active)
same,Potency,[2],4.69 µM (active)
same,Potency,[3],4.69 µM (active)
CC(C)(C)c1[nH]cnc1C=c1[nH]c(=O)c(=Cc2ccccc2)[nH]c1=O,Potency,[1],0.0061 µM (active)
same,Potency,[2],0.0108 µM (active)
same,Potency,[3],0.0086 µM (active)
same,Potency,[4],0.0048 µM (active)
same,Potency,[5],0.0061 µM (active)
CNc1nc(-c2ccc3c(N)n[nH]c3c2)cc(N2C[C@@H](C(=O)NC3CCCCC3)CC[C@@H]2C)n1,Potency,[1],23.5 µM (active)
same,Potency,[3],16.6 µM (active)
same,Potency,[4],16.6 µM (active)
same,Potency,[7],16.6 µM (active)
same,Potency,[5],18.7 µM (active)
COc1ccnc2c1CCCCC2S(=O)c1nc2ccccc2[nH]1 (stereo not drawn),Potency,[6],inactive
O=c1[nH]nc2c3c(cccc13)NC(CN1Cc3ccccc3C1)=N2,activity (max response),[8],-23.2%
same,Potency,[6],inactive
CCN(CC)CCNC(=O)COc1ccc(OC)cc1,activity (max response),[8],-8.99%
same,Potency,[6],inactive
CCC(C(=O)OCCN(CC)CC)c1ccccc1 (stereo not drawn),activity (max response),[8],4.88%
same,Potency,[6],inactive
O=C(C[C@@H]1C/C=C\CCC(=O)O[C@H](c2ccccc2)CNC1=O)NCc1ccc(Cl)cc1,activity (max response),[8],11.5%
same,Potency,[6],inactive
COC(=O)c1c(Cl)c(Cl)c(C(=O)OC)c(Cl)c1Cl,activity (max response),[8],12.2%
same,Potency,[6],inactive
COc1ncc(Nc2ncc(C(C)N3CCN(S(C)(=O)=O)CC3)cc2-c2nc(C)nc(N)n2)cc1F (stereo not drawn),activity (max response),[8],-11.9%
same,Potency,[6],inactive
COCCNc1cc(NC(=O)N2CCCc3cc(CN4CCN(C)CC4=O)c(C=O)nc32)ncc1C#N,activity (max response),[8],-2.64%
same,"activity change, negative = viability loss",[6],-1.4% [at 9.17 µM]
CC(C)C[C@@H]1[C@H](c2ccccc2)OC(=O)N1CCCN1CCCCCC1,activity (max response),[8],-14.7%
same,Potency,[6],inactive
CC(C)Cc1ccc(C(C)C(=O)OCc2ccccn2)cc1 (stereo not drawn),activity (max response),[8],14%
same,Potency,[6],inactive
CN1C(=O)N(c2cc(Cl)cc(Cl)c2)C(=O)[C@]12CN(Cc1cc(C(=O)O)cs1)C[C@H]2c1ccc(C#N)cc1,activity (max response),[8],-17%
same,Potency,[6],inactive
O=C(O)c1ccccc1-c1ccc(/C=c2\sc3nc4cc(Br)cnc4n3c2=O)o1,activity (max response),[8],-2.9%
same,Potency,[6],inactive
CN/C(=C\[N+](=O)[O-])NCCSCc1ccc(CN(C)C)o1,activity (max response),[8],0.385%
same,Potency,[6],inactive
O=C(NCc1ccc(S(=O)(=O)c2cccc(C(F)(F)F)c2)cc1)c1cnc2[nH]ncc2c1,Potency,[8],0.0282 µM (active)
same,Potency,[6],0.0178 µM (active)
COc1cc(O)cc(O)c1,activity (max response),[8],-2.38%
same,Potency,[6],inactive
c1ccc(CCNc2nc(-c3ccccc3)cs2)cc1,activity (max response),[8],-5.01%
same,Potency,[6],inactive
CC(=O)Nc1ccc(C(=O)NC(C)(C)C)cc1,activity (max response),[8],-16.7%
same,Potency,[6],inactive
Nc1cc(C(F)(F)F)c(-c2nc(N3CCOCC3)nc(N3CCOCC3)n2)cn1,Potency,[8],11.2 µM (active)
same,Potency,[6],2 µM (active)
CC(=O)OCC(=O)[C@@]1(O)CC[C@H]2[C@@H]3CCC4=CC(=O)C=C[C@]4(C)[C@@]3(F)[C@@H](O)C[C@@]21C,activity (max response),[8],2.62%
same,Potency,[6],inactive
CC(C)(C)NC[C@H](O)COc1nsnc1N1CCOCC1,activity (max response),[8],-5.85%
same,Potency,[6],inactive
Cc1cc(Nc2cc(N3CCN(C)CC3)nc(/C=C/c3ccccc3)n2)n[nH]1,Potency,[8],25.1 µM (active)
same,Potency,[6],10 µM (active)
Oc1c(Cl)cc(Cl)cc1Sc1cc(Cl)cc(Cl)c1O,Potency,[8],20.6 µM (active)
same,Potency,[6],20.6 µM (active)
Cc1cc(C)c(/C=C2\C(=O)Nc3ccccc32)[nH]1,activity (max response),[8],5.7% and 12.2%
same,Potency,[6],inactive
